Bioassay records as filed in PubChem.
Pf growth 48h: P. falciparum growth inhibition at 48 hours (one generation); P. falciparum luciferase growth in erythrocytes, 48 h; Potency, µM (series often up to 28.7 µM), for inactives: at the top dose activity change, negative = inhibition, usual class: inhibitors; actives 5.9% (n = 310,000); also: % is scaled to controls: 0 for no effect and ±100 for the full control effect
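Erythrocytes infected with P. falciparum carrying an integrated firefly luciferase reporter (2% hematocrit, 0.1% parasitemia final) were exposed to compounds in RPMI 1640 with 0.5% Albumax at 37 C, 5% CO2. Growth inhibition was scored as reduced luminescence.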
AMA1-RON2 inh: disrupts binding of P. falciparum AMA1 to RON2; AlphaScreen AMA1-biotinylated RON2 peptide binding; Potency, µM (doses to about 58.2 µM), without a hit: at the highest dose activity change, negative = inhibition, hits mostly inhibitors; actives 0.2% (n = 360,000); AID 720542;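 also: 0% = vehicle wells and -100% = peptide control; nearly all actives have a fitted effect of over 45% in size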
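AMA1 (3D7) with his tag at 25 nM final met compounds first, then biotinylated RON2 peptide at 25 nM; detection used donor plus acceptor beads, 10 µg/mL apiece, read by AlphaScreen after 30 min at room temperature.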
SARS PLpro yeast: SARS-CoV PLP inhibition in yeast | S. cerevisiae expressing SARS-CoV PLpro, growth rescue | Potency, µM (doses to about 32.9 µM), inactives show at the highest dose activity, positive = growth rescue, usual class: activators | actives 0.19% (n = 330,000) | AID 485353; calls by dose curve; also: 0% is about no effect; nearly all actives have a fitted effect of over 55% in size
Pf growth 96h: P. falciparum growth inhibition at 96 hours; P. falciparum luciferase reporter growth, 96 h; Potency, µM (doses to about 28.7 µM), for the others: at the highest dose activity change, negative = inhibition, most hits filed as inhibitors; actives 6.9% (n = 320,000); also: % is scaled to controls: 0 for no effect and ±100 for the full control effect
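Erythrocytes infected with luciferase-expressing P. falciparum were dispensed at 2% hematocrit and 0.05% parasitemia (final), then incubated with compounds 96 hours at 37 C in 5% CO2. Luminescence after detection reagent addition reported growth.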
Starred values were filed as active, the others as inactive; i = inactive; u = inconclusive; x = no result shown; [ ] = another dose, or the depositor's remark. Rows were chosen to be rich in hits. Some 9.4% of all compounds tested hit in one or more screens of this group. Unless noted, calls follow the shape of the dose curve; as a rule, active = well fitted curve in the direction sought with a large enough effect; inconclusive = small, poorly fitted or top-dose-only effect, or another doubt; inactive = no such curve, though single readings can be large; an effect the other way counts as inactive or inconclusive. Potency is read from the fitted curve at half-maximal effect.

SMILES	Pf growth 48h	AMA1-RON2 inh	SARS PLpro yeast	Pf growth 96h
Cc1cccc(NC(=O)CN(C)S(=O)(=O)c2ccc(-c3ccc(=O)[nH]n3)s2)c1C	u	-18.4%	5.3%	-6.6%
CNC(=S)N(Cc1ccc(OC)cc1)C1CC(=O)N(c2ccc(Cl)cc2)C1=O (configuration not stated)	u	u	-3.0%	0.928µM*
CCN(CC)CCN(Cc1cc2ccc(C)c(C)c2[nH]c1=O)C(=S)NCc1ccco1	10.4µM*	1.6%	0.0%	u
CCCCn1c(SCC(=O)N(CC)C2CCS(=O)(=O)C2)nnc1C(CC)N(C)C (configuration not stated)	-0.1%	26.4%	1.1%	8.9%
Cc1ccc(C)c(S(=O)(=O)N2CCN(C(=O)c3ccc(-n4cncn4)c([N+](=O)[O-])c3)CC2)c1	u	13.5%	8.5%	11.7µM*
c1ccc(-c2cn(-c3ccccc3)c3[n+]2CCCS3)cc1	u	16.0%	-0.5%	u
COc1ccc(CCNC(=O)CSc2cc(=O)[nH]c(N)n2)cc1OC	3.9%	-4.5%	-5.2%	11.7µM*
CC1(C(=O)N2Cc3ccccc3C2)CCN1C(=O)Cc1ccccc1 (configuration not stated)	x	11.4%	x	x
COC(=O)C1=C(C)N(Cc2ccccc2)C(=NCc2cc(OC)c(OC)c(OC)c2)N[C@H]1CCc1ccccc1	13.1µM*	11.3%	-14.7%	u
COc1ccc2cc3cc(C(=O)NCc4ccccn4)oc3nc2c1	6.57µM*	27.7%	7.7%	0.0%
COC(=O)CN1C(=S)N(c2ccc(F)cc2)C(=O)C1CC(=O)Nc1ccc(F)cc1 (configuration not stated)	10.4µM*	u	0.3%	u
O=C(CCC1CCCCC1)NC1=NCCS1	71.2%	-14.0%	-77.3%	10.4µM*
Cc1cccc(NS(=O)(=O)c2cccc(C(=O)N3CCN(C/C=C/c4ccccc4)CC3)c2)c1	11.7µM*	-0.6%	3.5%	10.4µM*
Cn1nc(C(=O)Nc2ccccc2N2CCOCC2)ccc1=O	-8.5%	6.5%	-4.3%	-29.8%
O=C(Nc1ccc(N2CCN(C(=O)c3ccco3)CC2)cc1)c1cc(Br)ccc1Cl	13.1µM*	-4.7%[11.6 µM]	-3.2%	10.4µM*
NCCCCCc1cn([C@@H](CCC(=O)O)C(=O)NCCCCCCCCCCC(=O)N2CCNCC2)nn1	17.9%	-1.6%	-4.0%	2.7%
CCc1nnc(NC(=O)CCC(=O)N2CCN(Cc3ccc(Cl)cc3)CC2)s1	u	-1.8%	1.7%	x
Cc1cc(C)n(-c2ncnc3sc4c(c23)CCCC4)n1	-11.9%	-4.8%	-1.1%	13.1µM*
COc1ccc(C)cc1NC(=O)CN(C)S(=O)(=O)c1ccc2c(c1)CCCN2C(C)=O	-4.3%	-11.8%	6.7%	-3.1%
CN1Cc2c(N3CCOCC3)nc3sc(C(=O)c4ccc(Br)cc4)c(N)c3c2CC1(C)C	4.15µM*	u	-2.9%	9.28µM*
COc1ccccc1N1CCN(C(=O)c2cn(C)c3ccc(S(=O)(=O)N4CCOCC4)cc3c2=O)CC1	-1.8%	-3.9%	1.4%	u
O=C(N/N=C/c1cn(-c2ccccc2)nc1-c1ccc(F)cc1)c1ccc2c(c1)OCO2	u	-2.2%	0.5%	13.1µM*
Nc1nc2c(c(=O)[nH]1)C(c1ccccc1)C1=C(N2)c2ccccc2C1=O (configuration not stated)	9.28µM*	-22.7%	0.5%	10.4µM*
COc1ccc2cc3cc(C(=O)NCc4ccco4)oc3nc2c1	x	-8.8%	-4.5%	-10.1%
CN1C(=O)CC(c2cn(Cc3ccccc3)c3ccccc23)C1=O (configuration not stated)	u	4.0%	-2.9%	2.62µM*
SMILES	Pf growth 48h	AMA1-RON2 inh	SARS PLpro yeast	Pf growth 96h
Cc1c(Br)c([N+](=O)[O-])nn1CC(=O)NCC1CCCO1 (configuration not stated)	12.4%	6.9%	1.2%	21.9%
Cc1nn(C)cc1CNC(=O)COc1ccc(Cl)cc1Cl	0.0%	1.0%	-11.6%	11.9%
Clc1ccccc1CN(Cc1ccco1)Cc1nnnn1C1CCCC1	7.38µM*	-8.6%	x	11.7%
c1ccc2c(N3CCNCC3)nsc2c1	13.1µM*	-15.2%	0.6%	-22.9%
CC(C)CN(C(=O)CSc1nc2ccccc2[nH]1)c1c(N)n(Cc2ccccc2)c(=O)[nH]c1=O	x	14.7%	x	x
CCOc1ccc2nc(SCC(=O)N(CC(C)C)c3c(N)n(Cc4ccccc4)c(=O)[nH]c3=O)[nH]c2c1	u	-3.1%	3.6%	11.7µM*
COc1ccc(Cc2nnc(NC(=O)c3ccccc3F)s2)cc1	21.3%	-7.8%	-3.4%	0.8%
